From PubChem BioAssay (Tox21)
Activity calls are given as the source filed them. Calls come from the whole dose curve; as a rule, active = well fitted curve in the direction sought with a large enough effect in the repeat runs; inconclusive = weak or mixed curves; inactive = flat fitted curve, though single readings scatter.

Assays:
[1] = qHTS assay to test for compound auto fluorescence at 535 nm (green) in HEK293 cells (AID 720680)
[2] = qHTS assay to test for compound auto fluorescence at 460 nm (blue) in HEK293 cell free culture (AID 720681)
Outline: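 Test compounds were pinned into cell-free culture medium (DMEM with 10% FBS) and fluorescence was read directly at Ex/Em 405/460 nm. Signals were expressed as fluorescence equivalents of triamterene, with DMSO vehicle as control.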

[3] = qHTS assay to test for compound auto fluorescence at 535 nm (green) in HEK293 cell free culture (AID 720682)
Outline: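 Each library compound, or DMSO control, is added by pintool to medium alone, comprising DMEM and 10% FBS. Emission at 535 nm following 485 nm excitation is quantified against fluorescein.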

[4] = qHTS assay to test for compound auto fluorescence at 590 nm (red) in HEK293 cell free culture (AID 720683)
Outline: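 Tox21 10K library compounds were pinned into cell-free DMEM with 10% FBS and fluorescence was read at excitation 540 nm. Activity is expressed as Rose Bengal sodium equivalency.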

[5] = qHTS assay to test for compound auto fluorescence at 590 nm (red) in HepG2 cell free culture (AID 720684)
Outline: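 Ex 540 / Em 590 nm read of compound in cell-free MEM (10% FBS). Rose Bengal sodium reference.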

[6] = qHTS assay to test for compound auto fluorescence at 460 nm (blue) in HepG2 cell free culture (AID 720685)
Outline: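 Cell-free plates of MEM plus 10% FBS received 23 nL compound or DMSO vehicle; blue-channel (405/460 nm) intensity scored against triamterene as reference fluorophore.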

[7] = qHTS assay to test for compound auto fluorescence at 535 nm (green) in HepG2 cell free culture (AID 720686)
[8] = qHTS assay to test for compound auto fluorescence at 460 nm (blue) in HepG2 cells (AID 720687)
Outline: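 Cells (2,000/well in MEM with 10% FBS) attached overnight at 37 C, then were exposed to compound or DMSO for 1 hr at 37 C, 5% CO2. Fluorescence read at Ex/Em 405/460 nm, expressed as triamterene-equivalent signal.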

Measured: Potency

Cc1cc(C(=O)NCCc2ccc(S(=O)(=O)NC(=O)NN3CCCCCC3)cc2)no1
inactive: all assays above

C=N[C@@H](C(=O)N[C@@H]1C(=O)N2[C@@H]1SC(C)(C)[C@@H]2C(=O)O)c1ccccc1
inactive: all assays above

CCC(C)(C)c1ccc(CC(C)CN2C[C@@H](C)O[C@@H](C)C2)cc1 (stereo not given in full)
not listed: [8]
inactive: all other assays above

C=C(Nc1ccc(OCC)cc1)Nc1ccc(OCC)cc1
inactive: all assays above

NC(=O)[C@@H]1C[C@]2(NC(=O)NC2=O)c2cc(F)ccc2O1
not listed: [8]
inactive: all other assays above

CC[C@H](C)C(=O)O[C@H]1CCC=C2C=C[C@H](C)[C@H](CC[C@@H]3C[C@@H](O)CC(=O)O3)[C@H]21
inactive: all assays above

c1ccc2c(c1)OCC(CN1CCCCC1)O2 (stereo not given)
inactive: all assays above

CCOc1ccc([N+](=O)[O-])cc1
inactive: all assays above

COc1cc2c(cc1OC)[C@@H](Cc1cc(OC)c(OC)c(OC)c1)[N+](C)(CCCOC(=O)CC/C=C/CCC(=O)OCCC[N+]1(C)CCc3cc(OC)c(OC)cc3[C@H]1Cc1cc(OC)c(OC)c(OC)c1)CC2 (stereo not given in full)
inactive: all assays above

c1ccc2occc2c1
inactive: all assays above

CO/N=C(\C(=O)N[C@@H]1C(=O)N2C(C(=O)[O-])=C(C[n+]3cccc4c3CCC4)CS[C@H]12)c1csc(N)n1
not listed: [8]
inactive: all other assays above

CCCCCCCC1CCC(=O)O1 (stereo not given)
inactive: all assays above

C=C1C(CCl)(CCl)C2(Cl)C(Cl)C(Cl)C1(Cl)C2(Cl)Cl (stereo not given)
inactive: all assays above

O=C1CCC/C=C\CCCCCCCCCC1
not listed: [8]
inactive: all other assays above

CC1(C)C[C@@H]1C(=O)N/C(=C\CCCCSC[C@H](N)C(=O)O)C(=O)O
not listed: [8]
inactive: all other assays above

CN1CCN(CCCN2c3ccccc3Sc3ccc(C(F)(F)F)cc32)CC1
inactive: all assays above

CCN1\C(=C/C=C/C=C/c2sc3ccccc3[n+]2CC)Sc2ccccc21
inactive: all assays above

N#Cc1c(N(CC(=O)O)CC(=O)O)sc(C(=O)O)c1CC(=O)O
not listed: [8]
inactive: all other assays above

NC[C@H]1O[C@H](O[C@H]2[C@H](O)[C@@H](O[C@H]3O[C@H](CO)[C@@H](O)[C@H](N)[C@H]3O)[C@H](N)C[C@@H]2N)[C@H](N)C[C@@H]1O
inactive: all assays above

COc1ccc2ccccc2c1
inactive: all assays above

O=C(N[C@H](CO)[C@H](O)c1ccc([N+](=O)[O-])cc1)C(Cl)Cl
inactive: all assays above

COc1cc([C@@H]2c3cc4c(cc3[C@@H](O[C@@H]3O[C@@H]5CO[C@@H](C)O[C@H]5[C@H](O)[C@H]3O)[C@H]3COC(=O)[C@H]23)OCO4)cc(OC)c1O
inactive: all assays above
